Source: PubChem (Broad Institute)
Most compounds without a hit are left out; they make up all but 2.5% or so of the library.
NSD2 inh – NSD2 (human) methyltransferase inhibition; NSD2 peptide methylation, AlphaScreen, 120 min; inhibition, % at 12.5 µM; hit rate 0.54% among 310,000; in the data active = inhibition above about 50%
MLL AF4-AF9 inh – inhibitors of human MLL-AF4/AF9 interaction; inhibition, % at 10 µM; AlphaScreen, biotin-AF4 peptide binding to FLAG-AF9; AID 651704; hit rate 0.47% among 350,000;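 active = every replicate reaching a set inhibition limit, whatever the replicate mean, cut at about 25% in these data; inconclusive = mean inhibition reaches that limit but some replicates miss it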;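 note: 0% = plate neutral control median and 100% = total signal loss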
Ecoli rRNA inh – inhibits bacterial ribosomal RNA function over humanized ribosomes. AID 720706. E. coli WT GFP vs humanized-ribosome RFP mutants, fluorescence, 24 h; active compounds read low; DMSO median 0, no signal -100. GFP signal change (wild-type ribosome), % (no concentration beside the values). hit rate 1.6% among 350,000;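 active = significant combined selectivity score with lowered wild-type GFP, culture density cut under 30%, mutant RFP and density less affected; inactive = any of these conditions unmet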
Casp6 inh – blocks human caspase-6 cleavage activity; inhibition, % at 12.5 µM; P55212; purified caspase-6, Z-VEID-R110 cleavage fluorescence; hit rate 0.53% among 350,000;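 active = mean inhibition across replicates at least about 35%, with every replicate also reaching that limit, limit read from the data; inconclusive = only one of the two criteria met; inactive = neither criterion met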;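 note: 0% = median of neutral control wells and 100% = no fluorescence left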
Target sequence (P55212 24-179 limits assumed): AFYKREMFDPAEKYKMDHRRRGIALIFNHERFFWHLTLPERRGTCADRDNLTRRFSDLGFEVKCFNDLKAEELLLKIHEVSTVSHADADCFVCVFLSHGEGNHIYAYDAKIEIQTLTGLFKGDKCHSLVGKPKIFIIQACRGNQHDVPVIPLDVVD
Target sequence (P55212 194-293 limits assumed): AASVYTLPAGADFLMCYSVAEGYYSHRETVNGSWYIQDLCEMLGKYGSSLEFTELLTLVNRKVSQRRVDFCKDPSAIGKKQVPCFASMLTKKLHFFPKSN
RAD52 anneal inh – RAD52 (human) annealing inhibition; inhibition, % at 18.7 µM; hit rate 0.46% among 360,000; P43351; recombinant RAD52 DNA annealing, FRET fluorescence; AID 651710;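 active = every replicate showing at least 50% inhibition; inconclusive = mean inhibition at least 50% but not in every replicate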
RAD52 DNA ctr – binds DNA, flagging false RAD52 inhibitor hits; shares compounds with RAD52 anneal inh; Salmon sperm DNA/acridine orange FP displacement, DNA binding; AC50, µM; hit rate 8% among 1,000;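 active = fitted half-maximal concentration for signal loss at or below twice the highest dose tested, in every separate run, actives reach about 64 µM in these data; inconclusive = runs disagree, or flat partial signal loss, or poor fit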
Active calls of the source: *; i = inactive; u = inconclusive; x = no result given.

SMILES	NSD2 inh	MLL AF4-AF9 inh	Ecoli rRNA inh	Casp6 inh	RAD52 anneal inh	RAD52 DNA ctr
COc1cccc(-c2cc3nc(NCCCN(C)C)n(C)c(=O)c3s2)c1	4	4	-3	-31	79*	u
N#Cc1c(N)n(-c2ccc(O)cc2)c2nc3ccccc3nc12	-4	-1	4	1	-29	x
COc1ccccc1CN1[C@H](CO)[C@@H]2c3ccccc3N(C(=O)c3ccc(F)cc3)C[C@@H]21	x	x	-9	x	-2	x
COc1ccc(OC)c(/C=N/NC(=O)c2cc[n+](CC(=O)c3ccccc3)cc2)c1	9	7	9	-9	57*	i
CSc1ccc2c(c1)C(N1CCN(C)CC1)Cc1ccc(F)cc1S2 (centres undefined)	8	x	-48*	-2	51*	i
Cc1nc2cc(-c3ccc(Cl)cc3)nn2c(NCCN(C)C)c1C	2	8	5	-1	77*	i
C[C@@H]1CCCCO[C@H](CN(C)CC2CCCCC2)[C@@H](C)CN([C@H](C)CO)C(=O)c2cc(NC(=O)Nc3ccc4c(c3)OCO4)ccc2O1	x	-16	1	-1	18	x
Cc1ccc(S(=O)(=O)N(C)C[C@H]2Oc3ccc(NC(=O)Cn4cnnn4)cc3CC(=O)N([C@H](C)CO)C[C@H]2C)cc1	x	1	4	3	-5	x
CCS(=O)(=O)N1CCC2(CC1)CN(Cc1ccc3c(c1)OCO3)[C@@H](CO)c1[nH]c3cc(OC)ccc3c12	x	-15	-2	4	-1	x
COc1ccc(Nc2c3ccccc3nc3ccccc23)cc1	10	13	0	1	73*	11µM*
CN(C)CCNC(=O)c1c(NC(=O)c2ccccc2)sc2c1CCCC2	3	10	-35	-5	53*	i
COc1ccc(S(=O)(=O)N[C@@H]2CC[C@@H](CC(=O)NCCc3ccccc3)O[C@H]2CO)cc1	x	0	2	x	x	x
COc1ccc(S(=O)(=O)N(C)C[C@H]2Oc3c(NS(=O)(=O)c4ccc(Cl)cc4)cccc3C(=O)N([C@@H](C)CO)C[C@@H]2C)cc1	x	x	-2	x	x	x
OC[C@@H]1CN(CCc2ccccc2)C[C@H](n2cnc3c(NCc4ccc(F)cc4)ncnc32)O1	-1	0	-3	0	75*	i
NCCCC[C@H]1CNC(=S)N1CCCCC1CCCCC1	x	15	-12	-246	86*	i
CCN1/C(=C/c2sc(-c3ccccc3C)c[n+]2C)Sc2ccccc21	3	3	-54	0	69*	i
CCOC(=O)c1c(CSCc2ccccc2)oc2ccc(O)c(CN(C)C)c12	x	23	-26	2	61*	i
Cc1ccc(N(CCC(=O)O)S(=O)(=O)c2ccccc2)cc1	-2	x	x	x	x	x
N#Cc1cc2cc3c(cc2nc1NCCNC(=S)NCCCN1CCOCC1)OCO3	0	-3	1	-5	72*	i
O=C(C[C@@H]1CC[C@@H]2[C@H](COC[C@@H](O)CN2Cc2ccc(F)cc2)O1)NCc1ccccc1Cl	x	u	-3	0	-1	x
NCc1cc2c3c(c1)CCCN3CCC2	15	51*	18	-179	80*	u
CN(C)CCNC(=O)c1cccc(-c2cnc3c(NC=O)cc(/C=C/c4ccccc4)cn23)c1	-1	34*	8	-65	80*	i
COCCNC(=O)c1noc2c1CCc1cc(OC)ccc1-2	0	x	x	x	x	x
CCN1CCN(c2cc(C)c3cc(NC(=O)c4cc(OC)cc(OC)c4)ccc3n2)CC1	8	16	3	-27	55*	i
Cn1c(CNc2nc3ccccc3n2C)nc2ccccc21	1	x	x	x	x	x
SMILES	NSD2 inh	MLL AF4-AF9 inh	Ecoli rRNA inh	Casp6 inh	RAD52 anneal inh	RAD52 DNA ctr
Brc1ccccc1Cn1nnc(-c2ccc(N3CCOCC3)cc2)n1	3	x	x	x	x	x
Cc1nc(SCc2ccccc2)c2ccsc2n1	19	0	-30	0	1	x
Cc1cccn2c(=O)c3cc(C(=O)NCCN4CCOCC4)c(=N)n(CCCN4CCOCC4)c3nc12	3	-2	7	-32	78*	i
O=C(C[C@H]1CC[C@H]2[C@@H](COC[C@@H](O)CN2S(=O)(=O)c2ccc(F)cc2)O1)NCC1CCCCC1	x	9	2	0	21	x
COc1ccc(/C=C2\Sc3ccc(C(=O)NCCN4CCCCCC4)cc3N(C)C2=O)cc1	0	14	-6	-6	56*	i
COc1ccc2c3c(n(C)c2c1)[C@@H](CO)N(C(=O)CN(C)C)CC31CCN(Cc2nccs2)CC1	x	-1	1	-14	8	x
